The results in this text go back to PubChem BioAssay AID1259343 (VanderVen Lab, College of Veterinary Medicine, Cornell …, 2017).

Screen size: about 6,200 compounds; about 2,900 (47%) were called active. So high a share suggests a set chosen from earlier hits. This is one part of the list. A number with no mark means an inactive call. Rule as the data show it: active = inhibition above about 50%; inactive = the rest.

The assay is described as follows: Mycobacterium tuberculosis growth inhibition, primary screen (AID 1259343). The settings on record: inhibition: at 10 µM, stronger effect = higher value; outcome: 10 uM.
As usually defined, the inhibition is the relative decrease from the control value, in per cent. `Cc1ccc(-n2nnc(C(=O)OCc3ccccc3C)c2C)cc1`: the inhibition is 93.8% (active).

Regarding `CCn1ncc(CN2CCCC(C(=O)Nc3cccc(-c4cc5ccccc5[nH]4)c3)C2)c1C` (centres undefined), the inhibition is 24.9%.

As for `Cc1[nH]n(-c2ccccc2)c(=O)c1N=Nc1c(C)n(C)n(-c2ccccc2)c1=O`, the inhibition was 94.3% (active).

Regarding `CCc1ccc(C(CNC(=O)Cc2ccc(C(F)(F)F)cc2)N(C)C)cc1` (centres undefined), the inhibition is 19.9%.

Regarding `O=C(Nc1nnc(SCc2ccc(F)cc2)s1)c1ccccc1Br`, the inhibition was 27.4%.

For `CCC(NC(=O)Nc1ccc(-c2csnn2)cc1)c1nccs1` (centres undefined), the inhibition is -4.07%.

Turning to `COC(=O)C1=C(C(=O)OC)C2=S(SC(c3ccc(OC)cc3)=C2)S1` (centres undefined), the inhibition is 7.91%.

With `COC(=O)C1CCN(C(=O)COc2ccc(OCc3ccccc3)cc2)CC1`, the inhibition is 81.6% (active).

In the case of `CC(C)c1cc(=O)[nH]c(-n2nc(-c3cccs3)cc2NC(=O)c2cccc(F)c2)n1`, the inhibition was 99.2% (active).

Take `CCc1cc2c(=O)n(NC(=O)c3cccc(C)n3)cnc2s1`: the inhibition was 99.6% (active).

Regarding `O=C(O)CC1(CC(=O)Nc2cc(C(F)(F)F)cc(C(F)(F)F)c2)CCCCC1`, the inhibition was 88.4% (active).

Turning to `CCCOc1ccc(C=C2SC(=S)NC2=O)cc1`, the inhibition was 86.5% (active).

`Cc1nc(C)c(-c2ccc(SCc3c(F)cccc3Cl)nn2)s1`: the inhibition is 69.8% (active).

For the compound `Cc1ccc(Nc2nc(N3CCN(Cc4ccccc4)CC3)nc3nccnc23)cc1Cl`, the inhibition is 19.4%.

Turning to `CC(C)Oc1ccc(C(=O)NCc2cccs2)cc1`, the inhibition is 34.9%.

On to `Cc1cc(NCCCn2ccnc2)n2ncc(-c3ccc(Cl)cc3)c2n1`, for which the inhibition is 95.2% (active).

`CCCCc1ccc(N=Cc2nc(/C=C/c3cccc([N+](=O)[O-])c3)oc2O)cc1`: the inhibition was 84.9% (active).

`COC(=O)c1ccc(CN(Cc2ccc(C)s2)CC2CCCO2)o1` (centres undefined): the inhibition was 73.4% (active).

For `COC(=O)c1ccc(-c2noc(CN3CCCN(C(=O)c4ccco4)CC3)n2)cc1`, the inhibition was 84.3% (active).

With `COc1ccccc1Cn1c(C(=O)N2CCN(C(=O)C(Cl)c3ccccc3)C(C)C2)cc2ccsc21` (centres undefined), the inhibition was 35.9%.

For `Cc1cc(NC(=O)C(C)C)n(-c2nc3c(c(=O)[nH]2)CCC3)n1`, the inhibition is 101% (active).

Consider `COCCNc1c2c(nc3c(-c4ccccc4)c(C)nn13)CCCC2`, for which the inhibition is 25.2%.

Turning to `FC(F)(F)CCc1ccnc(N[C@@H]2C[C@H]2c2ccccc2)n1`, the inhibition was 30.5%.

Take `Cc1oc(-n2cccc2)c(C#N)c1C(=O)OCc1cc(=O)n2c(C)csc2n1`: the inhibition was -7.14%.

For the compound `CCCc1cc(=O)[nH]c(-n2nc(C)cc2NC(=O)c2cc(OC)cc(OC)c2)n1`, the inhibition is -22.1%.

Take `CCOc1cccc(-c2cccc(-n3cnnc3)c2)c1`: the inhibition was 66% (active).

Turning to `Cc1ccc(N=Cc2c(Nc3ccccc3)nc3c(C)cccn3c2=O)cc1`, the inhibition is -12%.

As for `Cc1cccc(C)c1OCC(O)Cn1cnc2ccc(Br)cc2c1=O` (centres undefined), the inhibition was 33.4%.

With `COc1ccc(-c2ccc(C(=O)NS(C)(=O)=O)c(F)c2)c(F)c1`, the inhibition was 55.6% (active).

Turning to `N#Cc1ccc(CON=Cc2ccc(OC(F)F)cc2)cc1`, the inhibition was -4.56%.

Regarding `COC(=O)c1ccc(C=Cc2ccc3cccc(O)c3n2)cc1`, the inhibition is 63.1% (active).

Take `CN(Cc1ccc(-c2ccc(Cl)cc2)o1)C(=O)CNC(=O)c1ccccc1`: the inhibition was 72.2% (active).

As for `CCOC(=O)c1sc(N)c(C(=O)OC)c1C`, the inhibition is -1.92%.

For the compound `Brc1ccc(Sc2ncnc3sccc23)cc1`, the inhibition was 19.4%.

Regarding `Nc1cccc2c(Oc3ccc([N+](=O)[O-])cc3)cccc12`, the inhibition is 68.4% (active).

In the case of `O=C(Nc1ccc(Oc2ccccc2F)cc1)C1CCN(C(=O)CCc2ccccc2)CC1`, the inhibition is 90.6% (active).

For `O=c1ccc(-c2cccc([N+](=O)[O-])c2)nn1Cc1c(F)cccc1Cl`, the inhibition is 21.1%.

Regarding `Cc1ccc2nc(-c3ccncc3)cc(-c3ccccc3)c2c1`, the inhibition was 53.7% (active).

With `C/C(=C/C(=O)C(C#N)c1nc2cc(Cl)ccc2s1)C1CC1` (centres undefined), the inhibition is 63.6% (active).

`COc1cccc(C(C)N(C)Cc2nc(Cc3cccc(F)c3)no2)c1` (centres undefined): the inhibition is 65.5% (active).

For the compound `CSc1c(C#N)c(=O)[nH]c2sc(C#N)c(N)c12`, the inhibition was 29.1%.

As to `c1ccc(COc2ccc(OCCCn3cnc4ccccc43)cc2)cc1`, the inhibition was 85.3% (active).

On to `Cc1ccc(Sc2ccc(NC(=O)Cn3cnnn3)cc2)cc1C`, for which the inhibition is 4.65%.

Turning to `Cc1cnc(C)c(Nc2nc(C(N)Cc3ccc(C(F)(F)F)cc3)cs2)n1` (centres undefined), the inhibition is 81.1% (active).

For `Cc1cc(NCCOCCO)n2ncc(-c3ccc(Cl)cc3)c2n1`, the inhibition is -5.37%.

Consider `COC(=O)CN1C(c2ccc(OC)cc2)=Nc2ccc(Br)cc2C1c1ccccc1` (centres undefined), for which the inhibition was 29.4%.

As for `Cc1ccc2cccc(OCCCOc3ccc(C)c(C)c3)c2n1`, the inhibition was -21.9%.

As to `CCCc1cnc(Nc2nc(C(N)Cc3ccc(C(F)(F)F)cc3)cs2)nc1` (centres undefined), the inhibition is 50.7% (active).

Take `CCCc1ccc(C(O)c2ncc(-c3ccccc3)[nH]2)cc1` (centres undefined): the inhibition was 36.8%.

Take `O=C1COc2ccc(C(=O)C=Cc3ccc4ccccc4c3)cc2N1`: the inhibition was 62.3% (active).

For the compound `Fc1ccc(CC2CCN(Cc3nc(CC4CC4)no3)CC2)cc1`, the inhibition was 83.5% (active).

`COc1ccc(C2C(C(=O)c3ccccc3)C(O)(C(F)(F)F)N(C)C(=O)N2C)cc1` (centres undefined): the inhibition is -22.5%.

Take `CC1NC(=S)N(c2ccc(C(C)C)cc2)C1=O` (centres undefined): the inhibition is 95.8% (active).

`NC(=O)c1ccc(OCc2cc(Cl)c3c(c2)OCO3)cc1`: the inhibition was 35.7%.

`Cc1ccc(CSc2nc(CC(=O)NC3CC3)cs2)cc1`: the inhibition was 50%.

Regarding `OCC1(Cc2cccc(C(F)(F)F)c2)CCN(c2ccc3ccccc3n2)CC1`, the inhibition is 22.1%.

Take `CC1=CC(=NNc2nc3ccccc3[nH]2)CC(C)(C)C1`: the inhibition is 24.5%.

For `O=C(O)C1CCN(C(=O)c2ccc(-c3ccc(Cl)cc3)s2)CC1`, the inhibition is 1.69%.

In the case of `Cc1c(C(=O)NCc2ccc(Cl)c(Cl)c2)sc(=O)n1Cc1ccc(F)cc1`, the inhibition was 17.9%.

Take `O=S1(=O)C(c2ccccc2)=CC1c1ccccc1` (centres undefined): the inhibition is 49.3%.

In the case of `CC1(C)C2CCC1(C)C(Nc1ncnc3sccc13)C2` (centres undefined), the inhibition is 41.4%.

`Fc1ccc(Cc2nc(CSc3c(F)c(F)cc(F)c3F)cs2)c(Cl)c1`: the inhibition was 50.2% (active).

For `c1cnc2c(c1)ccc1cccnc12`, the inhibition was 95.2% (active).

Take `Cc1ccc(SCCC(=O)Nc2nnc(-c3cc(C)ccc3C)o2)cc1`: the inhibition is 74.8% (active).

For `Clc1ccccc1-c1nnc(-c2ccc3c(c2)OCO3)o1`, the inhibition is 72.5% (active).

In the case of `c1ccc2c(c1)OCC(CSc1nnnn1C1CCCC1)O2` (centres undefined), the inhibition was 96.2% (active).

Consider `O=C(NCCc1ccccc1Cl)c1cccc2ccnn12`, for which the inhibition was 44.4%.

For the compound `O=[N+]([O-])c1ccc(NS(=O)(=O)c2ccc(Br)cc2)cc1`, the inhibition is 58.1% (active).

As to `CCCc1cc(=O)[nH]c(-n2nc(C)cc2NC(=O)CC(c2ccccc2)c2ccccc2)n1`, the inhibition is 101% (active).

As for `CC(C)(C)c1cc2nc(C(=O)O)cc(-c3ccccc3F)n2n1`, the inhibition is 62.4% (active).

As to `Cc1cccc(/C=C/c2nc(-c3cc(C(=O)O)co3)cs2)c1`, the inhibition is 42.9%.

Turning to `CN(Cc1nc2ccccc2s1)C(=O)CCc1nnc(CCc2c[nH]c3ccccc23)o1`, the inhibition is 22.7%.

For `Brc1ccc(Cc2nnnn2CCn2cccn2)cc1`, the inhibition is 25.9%.

Take `COc1cc(-c2cccc(O)c2)ncn1`: the inhibition was 93.2% (active).

On to `CCOc1ccc(Br)cc1S(=O)(=O)Oc1cccc2c1OC(C)(C)C2`, for which the inhibition is 23.4%.

As to `CC1CN(c2ccc(-c3nnc(Br)s3)cc2)CC(C)(C)O1` (centres undefined), the inhibition is 10.5%.

For the compound `COc1ccc(-c2nnc(C(C)Nc3cccc4c3CCCC4)o2)cc1` (centres undefined), the inhibition is 67.9% (active).

As for `COc1cc(F)ccc1Oc1ccc2c(C3CC3)noc2n1`, the inhibition is 47.7%.

`CCCCCCn1c(N2CCN(c3ccccc3)CC2)nc2c1c(=O)n(C)c(=O)n2C`: the inhibition is 81.9% (active).

`N#CC(=Cc1ccncc1)c1nnc2n1CCCCC2`: the inhibition is -11%.

Regarding `N[C@H](C(=O)O)[C@@H]1CC(Cl)=NO1`, the inhibition is 91.8% (active).

`CCC(=O)c1ccc(-c2ccc(Br)cc2F)cc1`: the inhibition was 29%.

As to `COC(=O)c1c(C)oc2ccc(OCC(=O)c3ccc(F)cc3)cc12`, the inhibition was 87.5% (active).

With `O=S(=O)(Nc1cnc(Br)cn1)c1cccc(Cl)c1`, the inhibition was 10.2%.

`Cc1cc(C)c2nc(N3CCNCC3)sc2c1`: the inhibition was 97.1% (active).

For the compound `Cc1ccc(C(=O)N2CCC(c3ccc(F)cc3)CC2)s1`, the inhibition was 33.5%.

`Cc1cc(=O)[nH]c(-n2nc(C)cc2NC(=O)c2cc(C)oc2C)n1`: the inhibition is 90.8% (active).

With `Cc1cccc(Cn2nc(-c3ccc(Br)cc3)ccc2=O)c1`, the inhibition is 24.7%.

Consider `COc1ccc(NCc2nn(CC(=O)c3ccc(Br)cc3)c3[n+]2CCCCC3)cc1`, for which the inhibition was 17.7%.

For `Fc1ccc(CN2CCC(Cc3ccc(-c4ccccc4)cc3)CC2)cc1C(F)(F)F`, the inhibition was 59% (active).

As to `COC(=O)c1nnn(-c2ccc(C)c(C)c2)c1C(=O)OC`, the inhibition is 82.4% (active).

As for `COC(=O)CC(=O)N1CCC(Cc2ccc(-c3ccccc3)cc2)CC1`, the inhibition is 87% (active).

Turning to `CC(=NNC(=S)NC1CCCCC1)c1cccs1`, the inhibition was -36.2%.

On to `CCCc1cc(=O)[nH]c(-n2nc(C)cc2NC(=O)C23CC4CC(CC(C4)C2)C3)n1`, for which the inhibition is 100% (active).

Regarding `N#Cc1cccnc1N1CCC(CCc2ccc(O)cc2)CC1`, the inhibition was 93.1% (active).

`O=C(Cc1ccccc1O)N1CCc2cc(Br)ccc21`: the inhibition is 23.1%.

Consider `O=C(CC1CCCC1)NCCCNC(=O)CC1CCCC1`, for which the inhibition is 7.09%.

With `Cn1c(-c2cccc(C(F)(F)F)c2)cc2c(Nc3ccncc3)nccc21`, the inhibition was 97.1% (active).

In the case of `N#Cc1c(SCc2ccccc2Cl)sc2c(=O)[nH]c(=O)[nH]c12`, the inhibition was 67.2% (active).

Take `c1cc2c(s1)CCN(Cc1nc(-c3ccc4c(c3)OCO4)no1)C2`: the inhibition was 22.1%.

Consider `Cc1c2cnnc(Sc3ccc(Cl)cc3)c2c(C)n1C`, for which the inhibition is 64% (active).

Consider `Cc1ccc(Cl)cc1N1CCN(C(=O)Nc2nncs2)CC1`, for which the inhibition is 2.42%.

Consider `O=c1ccc(-c2cccc(Br)c2)nn1Cc1ccc(F)cc1`, for which the inhibition is 8.75%.

Take `CC(C)(C)c1ccc(-c2ccnc3nc(N4CCN(C(=O)c5ccc([N+](=O)[O-])o5)CC4)nn23)cc1`: the inhibition was 74.3% (active).
